# Measurements from the supplement of paper PMC3334620.
# In all, about 33,000 sequences were measured (“E-score (-0.5 to 0.5)”: median about -0.056, highest 2% from about 0.38 on). What follows is part of a selection rich in the highest values, with near analogues and random picks from the rest.
# Target: Stb4 (UniProt P50104)
# Assay: PBM E-score (8-mer binding enrichment) (E-score (-0.5 to 0.5)); higher = stronger / more preferred TF binding
# Conditions: protein concentration: 200 nM; construct: GST-DNA-binding domain
# Outline: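 E-scores (a modified Wilcoxon-Mann-Whitney statistic) were assigned by the Universal PBM Analysis Suite to every ungapped eight-base word pooled with its reverse complement. The input came from universal all-10-mer Agilent arrays made double-stranded by primer extension and probed with GST-tagged yeast transcription factors at about 100-200 nM. Fluorescent anti-GST detected bound protein, and masliner normalised the scans.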
# UniProt P50104, sequence (P50104 whole entry): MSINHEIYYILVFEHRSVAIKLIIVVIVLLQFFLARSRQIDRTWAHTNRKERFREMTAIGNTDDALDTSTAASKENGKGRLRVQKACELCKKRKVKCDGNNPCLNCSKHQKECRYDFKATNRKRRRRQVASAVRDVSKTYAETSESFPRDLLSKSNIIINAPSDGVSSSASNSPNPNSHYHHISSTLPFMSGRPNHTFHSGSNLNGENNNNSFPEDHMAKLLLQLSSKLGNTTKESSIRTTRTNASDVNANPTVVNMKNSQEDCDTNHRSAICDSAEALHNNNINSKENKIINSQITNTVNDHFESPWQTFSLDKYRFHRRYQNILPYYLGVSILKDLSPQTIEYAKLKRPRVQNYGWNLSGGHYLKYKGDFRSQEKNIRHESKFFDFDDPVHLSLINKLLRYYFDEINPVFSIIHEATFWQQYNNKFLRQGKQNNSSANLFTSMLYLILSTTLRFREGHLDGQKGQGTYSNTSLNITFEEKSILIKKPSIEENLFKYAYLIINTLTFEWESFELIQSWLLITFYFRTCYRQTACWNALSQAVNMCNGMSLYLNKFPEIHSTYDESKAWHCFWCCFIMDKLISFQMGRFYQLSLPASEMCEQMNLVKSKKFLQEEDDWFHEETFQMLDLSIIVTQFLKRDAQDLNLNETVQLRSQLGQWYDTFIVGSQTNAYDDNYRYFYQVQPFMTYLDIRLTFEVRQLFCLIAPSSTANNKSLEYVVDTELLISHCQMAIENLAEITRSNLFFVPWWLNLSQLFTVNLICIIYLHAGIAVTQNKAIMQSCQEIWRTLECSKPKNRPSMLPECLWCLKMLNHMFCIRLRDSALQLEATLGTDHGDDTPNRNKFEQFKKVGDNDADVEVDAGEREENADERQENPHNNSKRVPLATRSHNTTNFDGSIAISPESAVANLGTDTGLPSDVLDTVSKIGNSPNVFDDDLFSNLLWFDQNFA
row,Sequence,PBM E-score
1,ACAACGGC,0.108
2,CGGATGTC,0.426
3,CCCGAAGG,0.394
4,ATTATCCA,-0.0958
5,ATCTATCA,-0.0983
6,AACGTTCG,0.113
7,TGACGAAA,-0.207
8,CCCTTCGG,0.401
9,CGAGTAAA,0.143
10,CTCGAGTC,-0.0623
11,CGAAAACA,0.123
12,CGAGTCAA,-0.0247
13,AGCCAGAT,0.0138
14,AAGCCGGA,0.355
15,ATCCGGGC,0.405
16,AAAGGGGA,-0.22
17,ATTCGGAC,0.373
18,AAGTTCGG,0.421
19,CGTGGGGC,-0.121
20,AAGAAATA,-0.0625
21,AGTTCCCA,-0.0388
22,GAGAAGAA,0.0753
23,CGGGGATC,0.279
24,CTTGCAGC,-0.153

row,Sequence,PBM E-score
1,ATCGGCCG,0.305
2,GTCCTCCA,-0.138
3,AATATCCA,0.0783
4,AGTTCTCG,0.0181
5,GCGAACAA,-0.0836
6,CGTTGAGC,-0.0224
7,CACCTCGA,-0.0678
8,GCCGAATA,0.427
9,TCGGCCGA,0.419
10,CTCGGTGC,0.244
11,ACCACTAA,-0.0511
12,GTGTGAAC,0.0138
13,ACTTCGCG,0.116
14,ACGAGACG,0.0568
15,CTCGGATA,0.49
16,ACGCTCCA,-0.0409
17,AACCCGGA,0.375
18,AGGCTGGG,-0.236
19,CGGGCCCA,0.11
20,AACCGGAA,0.377
21,ACGTTCCC,0.11
22,CAGGAGCA,-0.163
23,CGGATGAG,0.369
24,CACGGATA,0.385

row,Sequence,PBM E-score
1,CAAGCCGA,0.297
2,ATAAGTAG,-0.157
3,ACTATCCC,-0.044
4,GATTCGGA,0.43
5,ATCCGAGG,0.481
6,CGGGCGAA,0.158
7,AAGTCTTC,-0.108
8,CCTTCTAA,-0.338
9,AGTCTCGC,-0.0759
10,GAGAAATC,0.0628
11,CCTCTCCA,-0.309
12,AGTTTAGG,-0.238
13,ACATATCT,-0.0348
14,GCTTTCAA,-0.0547
15,ATCGACGC,-0.126
16,GACGAAAA,0.0557
17,AGTCCCGA,0.389
18,ACCGAAGC,0.287
19,GTTTCGAA,-0.145
20,ACTTTCGC,-0.239
21,ATCCGGGG,0.398
22,ACGAGGGA,-0.0722
23,CCGGGTAC,0.375
24,CATTCGCC,-0.0759

row,Sequence,PBM E-score
1,GATTCGCC,-0.0248
2,AAACTCGC,-0.0551
3,AGATCTAG,-0.255
4,GCTCCCCA,-0.311
5,CCCGAGGA,0.388
6,AAGAAACG,-0.084
7,CCGGGACA,0.326
8,CCGGTAAA,0.312
9,CTTACCGA,0.393
10,CCGAGTTC,0.396
11,ACGGGTAA,0.328
12,GGCTCGGA,0.466
13,GAGCCGTA,0.191
14,GGCCCACC,0.0688
15,CAGAGAAA,-0.173
16,CGTACCGA,0.334
17,CCGAAAAA,0.434
18,CCGGCCCG,0.392
19,ACGGGCCT,0.0389
20,GGTGAGTA,-0.183
21,GCGCCGCA,0.0423
22,AGGGTATA,-0.029
23,ACCTCGTA,0.0536
24,AACGAATG,-0.142

row,Sequence,PBM E-score
1,ATACGGGA,0.237
2,ACGAACAA,0.079
3,AGGAAAGC,-0.0848
4,ATTAGAGG,6e-05
5,ACGAGGCC,-0.0545
6,CCGAATTC,0.398
7,GAATGGTC,0.0599
8,CAGGAGTC,-0.0625
9,ATTCCCGG,0.372
10,AGGTGCTC,-0.148
11,ACCCTCGA,-0.165
12,CCGAAGTA,0.418
13,GAATCGGA,0.38
14,CGGGTACC,0.312
15,TTCCACAA,0.0123
16,TAACCGAA,0.431
17,ATAGCTTA,-0.106
18,GATCCCAC,-0.00608
19,AAAAGAGC,-0.189
20,GCCCATTA,-0.168
21,CGGAACAG,0.427
22,AAATGGGG,-0.344
23,ACTGATAC,0.0597
24,CGGAATCA,0.388

row,Sequence,PBM E-score
1,ACGGGAAG,0.232
2,AACCCTCA,-0.148
3,CTCGGGGA,0.349
4,TCCCGACA,0.355
5,ACCCCGTC,0.167
6,CCGGGTAA,0.418
7,TATTCCGA,0.462
8,AATGGTTG,0.02
9,AACCGGAG,0.23
10,AGGATAAC,-0.159
11,CGACTCGC,-0.0581
12,AAGGTACG,-0.0106
13,CCGAATCA,0.361
14,CAGCTTTC,-0.0811
15,CGGAAGCA,0.435
16,GCCGAGCC,0.463
17,CTTCGGCC,0.218
18,ATCCCTTC,-0.183
19,CCCGAGAC,0.412
20,CAGGGGCG,-0.182
21,CTGCAAAG,-0.28
22,AAATTCCC,0.167
23,ACGTTCCT,-0.168
24,GCCCCGAA,0.31

row,Sequence,PBM E-score
1,AGGCTAAA,-0.163
2,CAGAGGCG,-0.0504
3,CCTCCCGA,0.387
4,TGCGAAAA,-0.0153
5,GGGAAGGA,0.0823
6,TCGCGTAA,0.0292
7,GGAATCAC,0.244
8,CGCCACGC,-0.108
9,AGTCCGGA,0.332
10,CTGCCTAA,-0.169
11,AGAGCCTG,-0.237
12,AAGGCCAA,-0.173
13,AATCCGGC,0.241
14,ACCCGGAA,0.433
15,GTCGGAAA,0.453
16,GTTTCCGA,0.466
17,CGTTCCTA,-0.00632
18,CCCGGACG,0.163
19,AATGACGC,-0.238
20,ATCCTGCG,-0.117
21,ATGCCCAG,0.0828
22,CACCCGGG,0.323
23,AAATCCGT,0.186
24,GGCGCCGA,0.317

row,Sequence,PBM E-score
1,CTGCTCGC,-0.0171
2,ACTATCGG,0.236
3,CACCTACG,0.0326
4,GGCCGAAA,0.319
5,CTCCGAAG,0.413
6,CCGGTCCG,0.389
7,CGAGGATA,0.0376
8,CGGAAAGA,0.407
9,CGTTACTC,-0.0977
10,GTATCCGA,0.487
11,ACCGAAAA,0.337
12,AATTTCGG,0.393
13,ATGCAGAG,-0.146
14,GTAGTTCA,0.0756
15,AGCCCGAA,0.264
16,GACGGAAC,0.317
17,GCTATAGC,-0.096
18,AAGGCCTA,-0.225
19,ACCCGACA,0.402
20,CCGAACCC,0.37
21,AATCGGAA,0.425
22,CATCCGAA,0.476
23,TGCCGGAA,0.419
24,CTCGAATC,-0.207

row,Sequence,PBM E-score
1,GACCCCGA,0.288
2,TGCGAGCA,-0.165
3,ACGAGATC,-0.0355
4,AGACCCGG,0.305
5,CGGAGCCG,0.352
6,AGAGTGCG,-0.164
7,CTCAAGGC,0.065
8,GAGCCGGA,0.348
9,CGAACGAG,0.0473
10,AAAGCAAG,0.149
11,CCGACCCC,0.214
12,AGCCGAAG,0.391
13,TCCCGGCA,0.298
14,ATTCTGCG,-0.0218
15,GGGTCGAA,0.0324
16,GTCCATTA,-0.172
17,AGCGAAAT,0.0212
18,ATGCCGCA,0.0956
19,CACGAATA,-0.22
20,GTAACCGA,0.386
21,GTGCGGAA,0.289
22,GGTTCCCA,-0.0962
23,TTAGACAA,-0.0136
24,AACCTCGG,0.452

row,Sequence,PBM E-score
1,AGGGGAGA,-0.0188
2,AGATCGGA,0.438
3,CGCAAGAA,0.0756
4,AACGGGTC,0.156
5,CGGATCAA,0.401
6,AATCTCGA,-0.0861
7,GCTCGGGA,0.464
8,CAGCCAAA,-0.0614
9,GTCCCGCA,0.213
10,CGGAAGCC,0.41
11,AGTTTCCG,0.437
12,GGGTCACA,-0.0305
13,AATCCGCC,0.218
14,CAAATCCC,0.141
15,AAGGCTAC,-0.0344
16,GCGAGGCC,-0.243
17,CTACTGCA,-0.329
18,AAACTGTG,-0.12
19,AGCAACTC,-0.0301
20,CCCGGAAG,0.417
21,CCTTCAAG,-0.097
22,GCTCGGAC,0.391
23,TCGGATAA,0.487
24,CGCGGAAA,0.316

row,Sequence,PBM E-score
1,AGAGCCGG,0.24
2,GAAAAGTC,-0.011
3,ACACTGCG,0.00398
4,GGTTTTAA,0.126
5,AATCTAAG,-0.107
6,CGACCCTA,0.0884
7,AGCTTCCG,0.423
8,ACTTCCGA,0.479
9,AATTAAAT,-0.0575
10,CGGAATTC,0.322
11,AGGCCTCG,0.221
12,AAAGCTCA,-0.202
13,GGGAACCA,-0.0292
14,CCGGATCC,0.395
15,AATACCCG,0.431
16,GGGATAGA,-0.0799
17,CTATTCCC,0.0798
18,CATCGCCA,-0.0625
19,AATTTCGA,-0.152
20,CTTCCCGC,0.2
21,GGATCCCA,0.102
22,ATTCATTC,0.172
23,GGAGGAAC,-0.0445
24,AGGCGGAA,0.278

row,Sequence,PBM E-score
1,AGCGGAAA,0.333
2,GACCGAAA,0.255
3,CGATTCTC,0.0534
4,AATCGGAT,0.424
5,ACGAATTC,-0.192
6,CAGGAAGG,-0.208
7,CGGAAAAC,0.37
8,AAGAGGCA,-0.186
9,ATGGATAC,0.0478
10,CCGAACGC,0.415
11,GACGGATA,0.385
12,TCGGGTCA,0.427
13,AAGCTGAT,0.104
14,ACGAAAAG,-0.23
15,CCTCCGAA,0.352
16,GTAAGACA,-0.166
17,AACATCCG,0.45
18,CCACTGCA,-0.135
19,AACGACTA,-0.151
20,ACCCCGAA,0.369
21,ACGACGTC,-0.148
22,AGGATACA,-0.261
23,CACGCTTC,0.0187
24,CTCCGAAC,0.427

row,Sequence,PBM E-score
1,GGTGCCGA,0.402
2,CAGGTGTA,-0.327
3,ATACATGA,-0.212
4,ACTCGGTC,0.204
5,CCGAGCCA,0.407
6,ACTCGGAC,0.327
7,GCTTGCGA,-0.104
8,ATGGTTTA,0.193
9,CTGAGAGC,-0.138
10,AGAGGGCA,-0.289
11,GCACGGAA,0.327
12,CATCGGCA,0.376
13,ACCCGATG,0.399
14,ACTGACCT,-0.2
15,GAGGAGGC,-0.196
16,GGCCGAGA,0.347
17,GCCACGCC,-0.282
18,CCGGAAAA,0.441
19,TCCAACCA,-0.117
20,AGGAAACG,-0.164
21,CTATCCGC,0.396
22,CAGAAAGC,-0.131
23,ATCGGGCA,0.125
24,AGCCCGGA,0.361

row,Sequence,PBM E-score
1,ATGACGAC,0.0312
2,ACTCGTCT,-0.126
3,CGTTGGAG,-0.232
4,GCGACGGA,0.245
5,ACCGGAAG,0.388
6,CCGGGTAG,0.355
7,CTGCCATC,-0.0272
8,GAGCCTGC,-0.0113
9,ACCTACGA,-0.199
10,ACTCTGAC,-0.0524
11,TACTCAAA,-0.108
12,ACCCCGAT,0.266
13,AGACGGAC,-0.0259
14,CGTAGTGA,-0.114
15,GCCATGGC,-0.361
16,CTGAAACA,0.0153
17,ACGGATAT,0.407
18,AATCCGCG,0.127
19,CCGCTACA,0.109
20,ATTGGTAA,-0.137
21,ATCAACAC,-0.101
